Our source for the outcome and AC50 values is PubChem BioAssay (EPA / NIEHS).

In assay [1] the target is Myc proto-oncogene protein (Homo sapiens) (UniProt P01106). The experiment in a line: ATG_Myc_CIS: Attagene CIS-FACTORIAL HepG2 Assay for human Myelocytomatosis (Myc) Proto-Oncogene Transcription Factor (AID 2282990). As to conditions: HepG2, Attagene cis-reporter transcription factor activity; actives raise or lower the signal. The gist of the method: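 HepG2 cells transiently transfected with multiple cis-promoter-driven reporter transcription units, so endogenous TF activity is read. After 24 h compound exposure, reporter mRNA was quantified by RT-PCR, 6-FAM labelling, HpaI digestion and capillary electrophoresis; bidirectional fit versus DMSO.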

The nature of assay [2]: ATG_NF_kB_CIS: Attagene CIS-FACTORIAL HepG2 Assay for human Nuclear Factor Kappa B (NF-kB) (AID 2282991). As to conditions: HepG2 Attagene cis-factorial NF-kB reporter mRNA; actives raise or lower the signal. An outline of the steps:
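Fluorescence of labelled RT-PCR products separated by capillary electrophoresis gives reporter mRNA levels from transfected HepG2 cells exposed 24 h; values are fitted in both directions relative to DMSO.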

Assay [3] can be described thus: ATG_NRF2_ARE_CIS: Attagene CIS-FACTORIAL HepG2 Assay for human Nuclear Factor Erythroid 2 Related Factor 2 (NFR2) response to Antioxidant Response Elements (ARE) (AID 2282992). The settings on record: HepG2 Attagene ARE/NRF2 reporter, transcription factor activity; actives raise or lower the signal. An outline of the steps: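 HepG2 cells transiently transfected with multiplexed cis-element reporter constructs, 24 h after chemical dosing; reporter mRNA quantified by RT-PCR, fluorescent primer extension, HpaI digestion and capillary electrophoresis. Bidirectional fit relative to DMSO.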

The target of assay [4] is Cellular tumor antigen p53 (Homo sapiens) (UniProt P04637). The experiment in a line: ATG_p53_CIS: Attagene CIS-FACTORIAL HepG2 Assay for human p53 Transcription Factor (AID 2282994). As to conditions: HepG2 p53 cis-element reporter, Attagene mRNA; actives raise or lower the signal. An outline of the steps: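 HepG2 cells transiently transfected with cis-regulated multiple reporter transcription units, dosed 24 h. Reporter mRNA measured by RT-PCR, 6-FAM primer extension, HpaI digestion and capillary electrophoresis; bidirectional fit relative to DMSO.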

The target of assay [5] is human Peroxisome Proliferator-activated Receptor alpha (PPARa), PPARA (gene 5465) (UniProt Q07869). The experiment in a line: ATG_PPARa_TRANS: Attagene TRANS-FACTORIAL HepG2 Assay for human Peroxisome Proliferator-activated Receptor alpha (PPARa) (AID 2283001; active means hit-call score of the fitted dose curve at least 0.9, where 1 is the maximum;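 on AC50: potency for gain of reporter signal over DMSO so agonist or activator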). The gist of the method:
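HepG2 cells transiently transfected with multiplexed GAL4-UAS reporter units and chimeric NR-Gal4 constructs were dosed for 24 h. Reporter mRNA was measured by RT-PCR with fluorescent labelling and capillary electrophoresis; gain of signal fitted against DMSO.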

Assay [6] has as its target Retinoic acid receptor alpha (Homo sapiens) (UniProt P10276). The experiment in a line: ATG_RARa_TRANS: Attagene TRANS-FACTORIAL HepG2 Assay for human Retinoic Acid Receptor alpha (RARa) (AID 2283005; active means hit-call score of the fitted dose curve at least 0.9, where 1 is the maximum). An outline of the steps:
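HepG2 cells transiently transfected with multiple reporter units expressing chimeric RARα-GAL4 fusion, with GAL4-UAS-driven reporters. After 24 h compound exposure, reporter mRNA induction quantified by RT-PCR and capillary electrophoresis with fluorescent labeling; gain-of-signal fitted relative to DMSO control.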

The target of assay [7] is Peroxisome proliferator-activated receptor gamma (Homo sapiens) (UniProt P37231). The experiment in a line: ATG_PPARg_TRANS: Attagene TRANS-FACTORIAL HepG2 Assay for human Peroxisome Proliferator-activated Receptor-gamma (PPARg) (AID 2283007; active means hit-call score of the fitted dose curve at least 0.9, where 1 is the maximum). The gist of the method: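 Twenty-four hours after chemical dosing of transiently transfected HepG2 cells, isolated RNA was converted to cDNA, reporter sequences amplified and 6-FAM-labelled, then HpaI-digested and analysed by capillary electrophoresis. Signal increase against DMSO was fitted.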

The target of assay [8] is Nuclear receptor subfamily 1 group I member 2 (Homo sapiens) (UniProt O75469). Nature of the assay: ATG_PXR_TRANS: Attagene TRANS-FACTORIAL HepG2 Assay for human Pregnane X Receptor (PXR) (AID 2283008; active means hit-call score of the fitted dose curve at least 0.9, where 1 is the maximum). An outline of the steps:
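HepG2 cells transiently transfected with GAL4-UAS reporter units and PXR-Gal4 chimera, exposed 24 h. Reporter mRNA quantified by RT-PCR, fluorescent labelling, HpaI digestion and capillary electrophoresis; gain of signal vs DMSO.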

A short description of assay [9]: ATG_Oct_MLP_CIS: Attagene CIS-FACTORIAL HepG2 Assay for human Octamer-Binding Transcription Factor (Oct) (AID 2282993). As to conditions: HepG2 Attagene cis-factorial Oct reporter, mRNA; actives raise or lower the signal. The gist of the method: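 Readout is reporter transcript level from RT-PCR with fluorescent primer extension and capillary electrophoresis, fitted in both directions against DMSO. Transfected HepG2 reporter units report endogenous factor activity after 24 h dosing.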

The nature of assay [10]: BSK_3C_TissueFactor: BioMAP Diversity Plus: 3C Assay for Tissue Factor Biomarker Activity (AID 2282997). The settings on record: BioMAP 3C HUVEC, tissue factor biomarker readout; actives raise or lower the signal. An outline of the steps:
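Primary human umbilical vein endothelial cells in the 3C system were exposed to test chemical for 24 h, then Tissue Factor measured by ELISA. Activity was fitted bidirectionally against DMSO as negative control and baseline.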

The nature of assay [11]: BSK_3C_uPAR: BioMAP Diversity Plus: 3C Assay for Urokinase-type plasminogen activator receptor (uPAR) Biomarker Activity (AID 2282998). As to conditions: BioMAP 3C HUVEC, uPAR biomarker ELISA; actives raise or lower the signal. An outline of the steps:
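Cell-surface uPAR on HUVEC (3C system) read by ELISA at 24 h post-treatment, with DMSO as baseline and fitting in both directions. Parallel cultures stained with SRB to flag overt cytotoxicity.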
For orientation: An ELISA detects its analyte on a solid surface through an enzyme-linked reagent.

Assay [12] can be described thus: BSK_3C_VCAM1: BioMAP Diversity Plus: 3C Assay for Vascular cell adhesion molecule 1 (VCAM1) Biomarker Activity (AID 2282999). As to conditions: BioMAP 3C HUVEC, VCAM1 ELISA, cytokine-stimulated; actives raise or lower the signal. An outline of the steps:
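Human umbilical vein endothelial cells were dosed with compound for 24 h, after which cell-surface VCAM-1 was quantified by ELISA. Bidirectional curve fitting used DMSO as negative control and activity baseline.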

Assay [13] in a line: BSK_4H_Eotaxin3: BioMAP Diversity Plus: 4H Assay for Eotaxin 3 Biomarker Activity (AID 2283000).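 On outcome: CCL26 protein level quantified by ELISA in parallel with SRB cytotoxicity check.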 The settings on record: primary human endothelial cells (HUVEC); actives raise or lower the signal. An outline of the steps: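 HUVEC, 24 h post-dose, ELISA for Eotaxin-3/CCL26. Gain or loss of signal fitted bidirectionally vs DMSO baseline.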
Read-out in assay [14]: Intercellular Adhesion Molecule 1 (ICAM1), ICAM1 (gene 3383)
Nature of the assay: BSK_3C_ICAM1: BioMAP Diversity Plus: 3C Assay for Intercellular Adhesion Molecule 1 (ICAM1) Biomarker Activity (AID 2283003). The settings on record: primary human endothelial cells (HUVEC); actives raise or lower the signal. The gist of the method: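 Primary human umbilical vein endothelial cells in the BioMAP 3C system were exposed to chemicals for 24 h, then ICAM-1 was quantified by ELISA. Activity was fitted bidirectionally against the DMSO negative control baseline.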

The target of assay [15] is human Retinoic Acid Receptor beta (RARb), RARB (gene 5915) (UniProt P10826). The experiment in a line: ATG_RARb_TRANS: Attagene TRANS-FACTORIAL HepG2 Assay for human Retinoic Acid Receptor beta (AID 2283004; active means hit-call score of the fitted dose curve at least 0.9, where 1 is the maximum). The gist of the method: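 HepG2 cells transiently transfected with multiplexed GAL4-UAS reporter units expressing chimeric NR–Gal4 fusions; 24 h compound exposure. Reporter mRNA quantified by RT-PCR, 6-FAM labelling, HpaI digestion and capillary electrophoresis; gain-of-signal fitted against DMSO baseline.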

Assay [16] is described as follows: BSK_3C_Proliferation: Cell Proliferation Assessment in the BioMAP Diversity Plus: 3C Assay (AID 2283006).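 On AC50: potency may reflect either rise or fall in cell number versus DMSO.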 The settings on record: primary human endothelial cells (HUVEC). An outline of the steps: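 Human umbilical vein endothelial cells were grown sub-confluent and exposed to chemical for 48 h, then fixed with 10% TCA and stained with 0.1% sulforhodamine B; absorbance at 560 nm gave relative cell number, fitted bidirectionally against DMSO baseline.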

The target in assay [17] is human Peroxisome Proliferator-activated Receptor delta (PPARd), PPARD (gene 5467) (UniProt Q03181). The experiment in a line: ATG_PPARd_TRANS: Attagene TRANS-FACTORIAL HepG2 Assay for human Peroxisome Proliferator-activated Receptor delta (PPARd) (AID 2283002; active means hit-call score of the fitted dose curve at least 0.9, where 1 is the maximum). The gist of the method:
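HepG2 cells transiently transfected with multiplexed GAL4-UAS reporter units and exogenous chimeric NR-Gal4 proteins; 24 h compound exposure. Reporter mRNA measured by RT-PCR, 6-FAM labelling, HpaI digestion and capillary electrophoresis; gain of signal versus DMSO.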

For assay [18], the target named is human Retinoic Acid Receptor gamma (RARg), RARG (gene 5916) (UniProt P13631). Nature of the assay: ATG_RARg_TRANS: Attagene TRANS-FACTORIAL HepG2 Assay for human Retinoic Acid Receptor gamma (RARg) (AID 2283009; active means hit-call score of the fitted dose curve at least 0.9, where 1 is the maximum). An outline of the steps: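 HepG2 cells transiently transfected with multiplexed reporter units expressing chimeric RARg-GAL4 and GAL4-UAS-driven reporters; 24 h compound exposure. Reporter mRNA quantified by RT-PCR with fluorescent labelling and capillary electrophoresis; gain-of-signal fitted relative to DMSO baseline.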

The target in assay [19] is human RAR-related Orphan Receptor beta (RORb), RORB (gene 6096) (UniProt Q92753). Nature of the assay: ATG_RORb_TRANS: Attagene TRANS-FACTORIAL HepG2 Assay for human RAR-related Orphan Receptor beta (RORb) (AID 2283010; active means hit-call score of the fitted dose curve at least 0.9, where 1 is the maximum). The gist of the method: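 HepG2 cells were transiently transfected with multiplexed GAL4-UAS reporter units expressing chimeric nuclear receptor–GAL4 proteins, then dosed for 24 h. Reporter mRNA was quantified by RT-PCR with fluorescent labelling and capillary electrophoresis; gain of signal was fitted relative to DMSO.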

Results filed as inconclusive are left out. Calls of active or inactive are those of the source. How the source made its calls, unless noted: active means hit-call score of the fitted dose curve at least 0.9, where 1 is the maximum; inactive means score below 0.9.

Sequence of Peroxisome proliferator-activated receptor gamma (Homo sapiens) (P37231 whole entry, looked up): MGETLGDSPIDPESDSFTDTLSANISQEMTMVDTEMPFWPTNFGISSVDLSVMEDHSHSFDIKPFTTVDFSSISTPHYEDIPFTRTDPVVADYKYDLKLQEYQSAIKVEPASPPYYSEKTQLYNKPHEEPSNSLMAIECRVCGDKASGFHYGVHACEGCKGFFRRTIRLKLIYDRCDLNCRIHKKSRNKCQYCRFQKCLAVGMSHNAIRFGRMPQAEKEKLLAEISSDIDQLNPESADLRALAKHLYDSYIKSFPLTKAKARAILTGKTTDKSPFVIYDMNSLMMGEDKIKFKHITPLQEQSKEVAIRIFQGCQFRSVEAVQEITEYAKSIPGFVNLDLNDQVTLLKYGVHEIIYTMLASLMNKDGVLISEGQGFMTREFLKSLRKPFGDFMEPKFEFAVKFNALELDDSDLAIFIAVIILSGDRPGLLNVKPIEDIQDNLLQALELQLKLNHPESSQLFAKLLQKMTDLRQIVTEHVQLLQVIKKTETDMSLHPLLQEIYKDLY
Sequence of Cellular tumor antigen p53 (Homo sapiens) (P04637 whole entry, looked up): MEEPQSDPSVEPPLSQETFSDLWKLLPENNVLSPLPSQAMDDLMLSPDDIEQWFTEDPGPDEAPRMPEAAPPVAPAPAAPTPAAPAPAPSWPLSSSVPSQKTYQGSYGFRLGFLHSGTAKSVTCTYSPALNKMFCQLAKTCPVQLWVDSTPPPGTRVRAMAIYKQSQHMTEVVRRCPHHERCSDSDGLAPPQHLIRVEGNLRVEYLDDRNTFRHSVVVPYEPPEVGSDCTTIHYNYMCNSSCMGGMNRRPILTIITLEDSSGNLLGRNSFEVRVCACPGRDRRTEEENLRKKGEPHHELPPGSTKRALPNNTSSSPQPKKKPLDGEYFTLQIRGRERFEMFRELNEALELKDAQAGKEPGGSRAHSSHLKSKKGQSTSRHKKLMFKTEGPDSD
Sequence of human Peroxisome Proliferator-activated Receptor alpha (PPARa), PPARA (gene 5465) (Q07869 whole entry, looked up, the tested form may be a part): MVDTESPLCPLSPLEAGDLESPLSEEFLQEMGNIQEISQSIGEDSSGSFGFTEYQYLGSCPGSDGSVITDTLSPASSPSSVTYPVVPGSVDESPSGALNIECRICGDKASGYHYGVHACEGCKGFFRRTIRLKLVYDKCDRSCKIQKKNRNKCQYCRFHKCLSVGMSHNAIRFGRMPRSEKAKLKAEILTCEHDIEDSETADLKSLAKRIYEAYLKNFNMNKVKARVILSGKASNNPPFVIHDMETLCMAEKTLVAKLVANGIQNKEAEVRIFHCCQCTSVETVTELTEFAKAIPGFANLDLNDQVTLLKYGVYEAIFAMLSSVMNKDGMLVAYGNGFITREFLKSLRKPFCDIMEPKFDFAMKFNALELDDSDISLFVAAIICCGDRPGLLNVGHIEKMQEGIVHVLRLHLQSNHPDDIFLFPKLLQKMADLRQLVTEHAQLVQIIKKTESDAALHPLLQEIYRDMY
Sequence of Nuclear receptor subfamily 1 group I member 2 (Homo sapiens) (O75469 whole entry, looked up, the tested form may be a part): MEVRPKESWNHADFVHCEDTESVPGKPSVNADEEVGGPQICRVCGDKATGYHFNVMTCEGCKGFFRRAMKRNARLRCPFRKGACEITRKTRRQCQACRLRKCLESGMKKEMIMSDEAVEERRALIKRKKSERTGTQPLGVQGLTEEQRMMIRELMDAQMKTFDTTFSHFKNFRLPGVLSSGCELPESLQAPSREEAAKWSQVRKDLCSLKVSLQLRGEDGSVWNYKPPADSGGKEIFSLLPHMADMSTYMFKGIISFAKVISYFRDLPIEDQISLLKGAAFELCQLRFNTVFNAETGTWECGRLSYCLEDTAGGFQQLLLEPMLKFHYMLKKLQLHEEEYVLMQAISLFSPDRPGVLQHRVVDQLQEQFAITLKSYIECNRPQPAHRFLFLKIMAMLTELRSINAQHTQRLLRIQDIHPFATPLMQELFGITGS
Sequence of human Peroxisome Proliferator-activated Receptor delta (PPARd), PPARD (gene 5467) (Q03181 whole entry, looked up, the tested form may be a part): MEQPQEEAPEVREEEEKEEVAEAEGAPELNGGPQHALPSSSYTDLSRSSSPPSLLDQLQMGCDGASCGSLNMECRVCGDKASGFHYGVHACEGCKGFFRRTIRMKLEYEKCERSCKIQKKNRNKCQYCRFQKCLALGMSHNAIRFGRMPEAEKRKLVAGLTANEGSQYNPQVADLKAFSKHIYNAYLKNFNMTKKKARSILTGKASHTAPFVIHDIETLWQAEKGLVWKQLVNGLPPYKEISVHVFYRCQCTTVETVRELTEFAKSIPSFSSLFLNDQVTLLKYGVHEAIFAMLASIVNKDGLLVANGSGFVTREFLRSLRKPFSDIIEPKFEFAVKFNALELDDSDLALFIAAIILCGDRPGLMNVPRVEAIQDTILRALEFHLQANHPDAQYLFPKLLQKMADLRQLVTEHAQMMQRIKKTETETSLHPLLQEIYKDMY
Sequence of Myc proto-oncogene protein (Homo sapiens) (P01106 whole entry, looked up): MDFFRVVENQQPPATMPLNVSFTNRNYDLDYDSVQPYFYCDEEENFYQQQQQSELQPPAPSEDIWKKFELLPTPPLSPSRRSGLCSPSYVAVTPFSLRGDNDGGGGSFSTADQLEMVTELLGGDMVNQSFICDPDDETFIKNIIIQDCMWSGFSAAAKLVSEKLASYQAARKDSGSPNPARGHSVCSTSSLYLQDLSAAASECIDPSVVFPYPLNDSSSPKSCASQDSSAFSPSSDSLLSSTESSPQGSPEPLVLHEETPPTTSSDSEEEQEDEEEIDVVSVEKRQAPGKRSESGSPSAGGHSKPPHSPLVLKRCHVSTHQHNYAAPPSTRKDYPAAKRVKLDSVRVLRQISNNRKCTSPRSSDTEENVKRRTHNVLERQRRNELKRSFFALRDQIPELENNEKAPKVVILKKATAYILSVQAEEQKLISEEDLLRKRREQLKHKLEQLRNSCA
Sequence of human RAR-related Orphan Receptor beta (RORb), RORB (gene 6096) (Q92753 whole entry, looked up, the tested form may be a part): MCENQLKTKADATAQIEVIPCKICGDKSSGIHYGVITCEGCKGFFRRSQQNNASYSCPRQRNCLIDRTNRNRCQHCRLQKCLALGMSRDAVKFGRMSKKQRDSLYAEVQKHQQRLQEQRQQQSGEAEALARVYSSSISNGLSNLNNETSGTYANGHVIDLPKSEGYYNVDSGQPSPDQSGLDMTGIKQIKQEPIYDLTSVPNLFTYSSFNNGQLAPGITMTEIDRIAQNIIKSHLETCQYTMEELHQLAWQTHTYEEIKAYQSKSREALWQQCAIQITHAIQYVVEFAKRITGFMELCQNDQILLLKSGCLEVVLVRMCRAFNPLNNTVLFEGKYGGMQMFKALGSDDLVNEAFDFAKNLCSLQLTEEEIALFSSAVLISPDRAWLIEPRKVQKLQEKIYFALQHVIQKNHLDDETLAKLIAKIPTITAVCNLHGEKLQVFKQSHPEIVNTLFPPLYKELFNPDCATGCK
Sequence of human Retinoic Acid Receptor beta (RARb), RARB (gene 5915) (P10826 whole entry, looked up, the tested form may be a part): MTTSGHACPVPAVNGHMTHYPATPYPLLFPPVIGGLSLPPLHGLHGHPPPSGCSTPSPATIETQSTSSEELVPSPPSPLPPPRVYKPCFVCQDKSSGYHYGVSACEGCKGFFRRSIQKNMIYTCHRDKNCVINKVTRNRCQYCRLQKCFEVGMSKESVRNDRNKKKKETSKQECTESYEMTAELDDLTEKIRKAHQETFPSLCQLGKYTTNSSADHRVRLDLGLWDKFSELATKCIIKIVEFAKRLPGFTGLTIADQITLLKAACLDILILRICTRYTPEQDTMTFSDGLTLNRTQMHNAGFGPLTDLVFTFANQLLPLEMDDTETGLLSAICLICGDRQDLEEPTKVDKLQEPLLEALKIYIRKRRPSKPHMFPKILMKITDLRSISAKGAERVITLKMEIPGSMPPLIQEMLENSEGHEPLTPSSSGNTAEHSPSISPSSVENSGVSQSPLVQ
Sequence of Retinoic acid receptor alpha (Homo sapiens) (P10276 whole entry, looked up, the tested form may be a part): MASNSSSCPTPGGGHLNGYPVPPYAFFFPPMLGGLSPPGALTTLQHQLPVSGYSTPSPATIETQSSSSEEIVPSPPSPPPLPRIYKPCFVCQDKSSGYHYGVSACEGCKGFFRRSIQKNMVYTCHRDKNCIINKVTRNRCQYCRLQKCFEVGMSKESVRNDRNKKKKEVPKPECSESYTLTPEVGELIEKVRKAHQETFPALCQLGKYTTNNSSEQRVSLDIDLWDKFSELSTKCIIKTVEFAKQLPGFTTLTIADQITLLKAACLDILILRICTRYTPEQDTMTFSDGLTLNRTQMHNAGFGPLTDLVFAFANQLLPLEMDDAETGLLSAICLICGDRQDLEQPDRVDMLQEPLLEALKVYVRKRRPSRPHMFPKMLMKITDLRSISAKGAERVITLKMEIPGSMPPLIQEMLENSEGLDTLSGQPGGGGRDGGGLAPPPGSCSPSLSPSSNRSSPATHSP
Sequence of human Retinoic Acid Receptor gamma (RARg), RARG (gene 5916) (P13631 whole entry, looked up, the tested form may be a part): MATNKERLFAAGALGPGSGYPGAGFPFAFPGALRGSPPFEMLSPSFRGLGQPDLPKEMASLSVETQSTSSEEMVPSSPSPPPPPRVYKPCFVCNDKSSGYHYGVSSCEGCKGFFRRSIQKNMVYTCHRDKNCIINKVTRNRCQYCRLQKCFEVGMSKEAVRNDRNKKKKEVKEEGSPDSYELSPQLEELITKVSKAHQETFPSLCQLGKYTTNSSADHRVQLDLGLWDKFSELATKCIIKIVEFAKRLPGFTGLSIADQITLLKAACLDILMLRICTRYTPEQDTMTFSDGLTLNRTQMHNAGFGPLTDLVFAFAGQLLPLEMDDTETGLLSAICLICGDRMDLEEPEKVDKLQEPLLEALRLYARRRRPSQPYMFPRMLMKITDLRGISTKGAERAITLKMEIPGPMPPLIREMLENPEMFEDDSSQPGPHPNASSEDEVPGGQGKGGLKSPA

In general, AC50 refers to the concentration giving half of the maximal activity seen. Consider `O=C(Nc1ccc2c(c1)Cc1ccccc1-2)C(F)(F)F`, for which the outcome in assay [1], in [2], in [4], in [5], in [6] and in assay [7] was inactive. Also, the concentration at half-maximal activity (AC50) in assay [3] is 24.8 µM (active); in [8], 27.7 µM (active).

As for `CC(=O)Nc1ccc(C(=O)CCl)cc1`, the call in [1], in [9], in assay [4], in [15] and in assay [8] was inactive. In addition, the AC50 in [2] is 2.5 µM (active); in assay [3], 0.41 µM (active); in assay [10], 9.37 µM (active); in assay [11], 9.48 µM (active); in [12], 6.27 µM (active); in assay [13] it was 6.53 µM (active). Further, the AC50 is 2.66 µM (active) in assay [5], 8.45 µM (active) in assay [14], 6.13 µM (active) in assay [16] and 2.31 µM (active) in assay [7].

Regarding `CCCCC(CC)COC(=O)c1ccc(O)cc1` (stereo not drawn), the outcome in [1], in assay [2], in assay [3], in assay [9], in [4] and in assay [5] was inactive. Also, the compound was classed as inactive in assay [17].

Take `C=CCCC(=O)/C=C/C1C(C)=CCCC1(C)C` (stereo not drawn): the outcome in assay [1], in assay [2], in assay [9], in [4] and in assay [17] was inactive. Further, the figures for the AC50 in [3] and in [7] were 110 µM (active) and 24.4 µM (active), respectively.

On to `CS(C)=O`, for which the result in [1], in assay [2], in assay [3], in [9], in [4] and in assay [8] was inactive. The outcome in [18] and in assay [19] was inactive.

For `CCCC1O[C@@H]2C[C@H]3[C@@H]4CCC5=CC(=O)C=C[C@]5(C)[C@H]4[C@@H](O)C[C@]3(C)[C@]2(C(=O)CO)O1` (stereo partly drawn), the outcome in [1], in [9], in assay [5], in [15], in assay [7] and in [18] was inactive. The AC50 was 78.9 µM (active) in assay [3], 37.5 µM (active) in assay [4] and 1.36 µM (active) in [8].

`CS(=O)(=O)OCCCCOS(C)(=O)=O`: the compound was called inactive in assay [1], in assay [3], in assay [9], in assay [4], in assay [10] and in assay [11]. Moreover, the outcome in assay [12], in assay [13], in assay [17], in [14], in assay [6] and in assay [16] was inactive. The compound was classed as inactive in assay [7] and in assay [19].

Take `O=C(O)COCC(=O)O`: the call in [1], in assay [2], in assay [3], in [4] and in assay [8] was inactive.
